Values without a mark were called inactive.

What all share (assay): log2 ratio of Biotin-Ahx-Ub-VS probe labelling (fragment/DMSO); higher = less target engagement (more negative = stronger competition), active = hit call of the paper (q ≤ 0.05, log2 ratio ≤ -1)
Conditions in all cases: compound concentration: 200 uM; treatment time: 3 h

One assay has as its target USP16 (UniProt Q9Y5T5). Summed up:
(§1)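 Labelled DUBs were enriched with NeutrAvidin, digested with LysC and trypsin, and run by diaPASEF LC-MS/MS. The labelling used Biotin-Ahx-Ub-VS at 0.5 µM final for 1 h on HEK293T lysate (495 µg per sample) previously treated in triplicate with fragment at 200 µM or vehicle for 3 h. Values are average log2 fragment/vehicle ratios by unpaired t-test on global-median-normalised Spectronaut quantities of proteins with ≥2 unique peptides.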

The target in a further assay is T1, USP19 (UniProt O94966).
T1 sequence (whole entry): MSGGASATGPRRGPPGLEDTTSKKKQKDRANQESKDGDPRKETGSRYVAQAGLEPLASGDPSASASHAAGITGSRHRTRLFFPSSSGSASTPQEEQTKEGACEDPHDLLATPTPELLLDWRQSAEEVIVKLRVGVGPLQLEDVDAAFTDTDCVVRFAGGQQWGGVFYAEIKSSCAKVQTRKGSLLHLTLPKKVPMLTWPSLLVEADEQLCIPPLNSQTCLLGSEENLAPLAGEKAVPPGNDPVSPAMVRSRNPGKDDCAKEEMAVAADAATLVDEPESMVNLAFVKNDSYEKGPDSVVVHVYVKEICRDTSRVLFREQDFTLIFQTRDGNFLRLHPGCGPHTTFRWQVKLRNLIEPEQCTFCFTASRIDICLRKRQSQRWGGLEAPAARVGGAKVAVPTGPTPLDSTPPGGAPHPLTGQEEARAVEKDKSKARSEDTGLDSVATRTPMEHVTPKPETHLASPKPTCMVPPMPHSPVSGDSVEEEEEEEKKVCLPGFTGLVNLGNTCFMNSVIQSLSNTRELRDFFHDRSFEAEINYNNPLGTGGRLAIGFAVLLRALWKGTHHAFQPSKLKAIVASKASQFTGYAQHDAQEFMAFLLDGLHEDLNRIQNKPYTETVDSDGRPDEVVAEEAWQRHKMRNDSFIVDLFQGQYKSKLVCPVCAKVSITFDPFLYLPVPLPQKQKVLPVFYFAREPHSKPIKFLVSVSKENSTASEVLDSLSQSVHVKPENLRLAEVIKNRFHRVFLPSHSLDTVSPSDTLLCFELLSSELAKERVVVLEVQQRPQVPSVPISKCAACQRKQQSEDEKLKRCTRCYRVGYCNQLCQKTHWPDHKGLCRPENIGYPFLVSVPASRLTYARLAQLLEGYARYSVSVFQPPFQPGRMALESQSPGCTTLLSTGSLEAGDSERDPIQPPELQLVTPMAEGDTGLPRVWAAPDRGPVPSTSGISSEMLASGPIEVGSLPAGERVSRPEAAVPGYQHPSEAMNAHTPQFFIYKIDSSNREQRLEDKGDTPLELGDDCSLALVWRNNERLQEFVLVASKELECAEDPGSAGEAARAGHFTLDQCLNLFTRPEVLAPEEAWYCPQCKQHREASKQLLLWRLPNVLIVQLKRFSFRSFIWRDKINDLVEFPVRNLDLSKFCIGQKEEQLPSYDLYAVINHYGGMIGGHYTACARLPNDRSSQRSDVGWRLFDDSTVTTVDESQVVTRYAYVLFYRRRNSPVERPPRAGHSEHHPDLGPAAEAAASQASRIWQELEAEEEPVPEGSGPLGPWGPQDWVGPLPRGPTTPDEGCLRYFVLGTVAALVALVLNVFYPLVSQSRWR
An outline of the steps:
as §1

In the next assay the target is USP24 (UniProt Q9UPU5). Summed up:
as §1

The target in a further assay is T2, USP25 (UniProt Q9UHP3).
T2 sequence (whole entry): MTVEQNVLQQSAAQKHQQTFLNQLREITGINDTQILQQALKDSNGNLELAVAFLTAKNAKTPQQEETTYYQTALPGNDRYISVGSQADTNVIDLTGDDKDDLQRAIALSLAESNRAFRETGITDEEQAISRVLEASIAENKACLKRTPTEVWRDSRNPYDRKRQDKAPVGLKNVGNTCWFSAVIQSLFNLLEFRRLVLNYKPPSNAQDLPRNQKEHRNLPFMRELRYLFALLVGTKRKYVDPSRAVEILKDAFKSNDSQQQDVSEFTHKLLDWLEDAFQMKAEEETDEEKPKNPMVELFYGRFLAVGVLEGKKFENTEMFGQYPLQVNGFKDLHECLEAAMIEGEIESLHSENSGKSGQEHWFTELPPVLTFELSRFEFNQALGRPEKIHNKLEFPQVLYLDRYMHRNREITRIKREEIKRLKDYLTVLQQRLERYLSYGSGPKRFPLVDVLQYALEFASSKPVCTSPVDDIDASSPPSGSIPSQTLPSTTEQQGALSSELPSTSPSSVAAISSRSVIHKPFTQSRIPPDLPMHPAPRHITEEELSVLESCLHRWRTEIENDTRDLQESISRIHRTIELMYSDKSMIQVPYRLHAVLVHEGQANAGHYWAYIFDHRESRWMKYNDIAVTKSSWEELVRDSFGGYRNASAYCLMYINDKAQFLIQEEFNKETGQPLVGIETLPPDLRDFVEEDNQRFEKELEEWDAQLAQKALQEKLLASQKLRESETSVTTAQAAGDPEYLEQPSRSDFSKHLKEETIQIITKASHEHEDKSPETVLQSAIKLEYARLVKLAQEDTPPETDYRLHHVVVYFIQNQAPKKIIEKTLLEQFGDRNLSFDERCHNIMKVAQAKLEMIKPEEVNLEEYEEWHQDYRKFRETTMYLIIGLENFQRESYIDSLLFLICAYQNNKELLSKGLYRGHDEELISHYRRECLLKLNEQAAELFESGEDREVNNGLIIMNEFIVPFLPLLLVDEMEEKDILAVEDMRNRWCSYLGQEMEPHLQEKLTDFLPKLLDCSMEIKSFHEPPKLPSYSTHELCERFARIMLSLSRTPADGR
Summed up:
as §1

Another assay has as its target T3, USP28 (UniProt Q96RU2).
T3 sequence (whole entry): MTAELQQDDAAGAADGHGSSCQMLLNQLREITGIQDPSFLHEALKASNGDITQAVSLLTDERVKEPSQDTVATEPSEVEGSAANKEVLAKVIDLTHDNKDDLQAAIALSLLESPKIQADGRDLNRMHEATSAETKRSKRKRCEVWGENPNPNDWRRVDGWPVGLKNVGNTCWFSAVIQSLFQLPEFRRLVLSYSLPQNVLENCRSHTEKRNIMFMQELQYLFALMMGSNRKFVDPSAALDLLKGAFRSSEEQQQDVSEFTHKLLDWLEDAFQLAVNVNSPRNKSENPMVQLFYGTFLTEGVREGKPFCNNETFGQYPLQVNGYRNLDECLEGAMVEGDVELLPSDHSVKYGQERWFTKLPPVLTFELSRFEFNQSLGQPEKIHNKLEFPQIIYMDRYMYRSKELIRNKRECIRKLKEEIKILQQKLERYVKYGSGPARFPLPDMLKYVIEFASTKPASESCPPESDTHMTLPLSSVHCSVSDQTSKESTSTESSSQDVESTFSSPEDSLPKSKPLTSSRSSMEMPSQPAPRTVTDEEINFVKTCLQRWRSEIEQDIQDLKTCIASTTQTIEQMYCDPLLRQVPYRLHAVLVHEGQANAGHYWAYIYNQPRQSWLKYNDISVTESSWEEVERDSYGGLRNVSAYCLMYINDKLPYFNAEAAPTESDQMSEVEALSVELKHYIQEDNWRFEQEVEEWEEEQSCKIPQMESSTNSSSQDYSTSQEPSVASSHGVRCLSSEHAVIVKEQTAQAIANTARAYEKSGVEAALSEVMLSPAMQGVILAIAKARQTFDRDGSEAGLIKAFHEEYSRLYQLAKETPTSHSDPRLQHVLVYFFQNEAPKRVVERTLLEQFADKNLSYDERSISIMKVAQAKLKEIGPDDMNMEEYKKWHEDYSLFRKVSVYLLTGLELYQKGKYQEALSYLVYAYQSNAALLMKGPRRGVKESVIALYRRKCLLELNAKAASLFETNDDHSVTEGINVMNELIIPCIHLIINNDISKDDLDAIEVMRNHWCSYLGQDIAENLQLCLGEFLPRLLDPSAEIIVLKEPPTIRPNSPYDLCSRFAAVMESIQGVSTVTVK
An outline of the steps:
as §1

Chain of USP24 (Q9UPU5 whole entry): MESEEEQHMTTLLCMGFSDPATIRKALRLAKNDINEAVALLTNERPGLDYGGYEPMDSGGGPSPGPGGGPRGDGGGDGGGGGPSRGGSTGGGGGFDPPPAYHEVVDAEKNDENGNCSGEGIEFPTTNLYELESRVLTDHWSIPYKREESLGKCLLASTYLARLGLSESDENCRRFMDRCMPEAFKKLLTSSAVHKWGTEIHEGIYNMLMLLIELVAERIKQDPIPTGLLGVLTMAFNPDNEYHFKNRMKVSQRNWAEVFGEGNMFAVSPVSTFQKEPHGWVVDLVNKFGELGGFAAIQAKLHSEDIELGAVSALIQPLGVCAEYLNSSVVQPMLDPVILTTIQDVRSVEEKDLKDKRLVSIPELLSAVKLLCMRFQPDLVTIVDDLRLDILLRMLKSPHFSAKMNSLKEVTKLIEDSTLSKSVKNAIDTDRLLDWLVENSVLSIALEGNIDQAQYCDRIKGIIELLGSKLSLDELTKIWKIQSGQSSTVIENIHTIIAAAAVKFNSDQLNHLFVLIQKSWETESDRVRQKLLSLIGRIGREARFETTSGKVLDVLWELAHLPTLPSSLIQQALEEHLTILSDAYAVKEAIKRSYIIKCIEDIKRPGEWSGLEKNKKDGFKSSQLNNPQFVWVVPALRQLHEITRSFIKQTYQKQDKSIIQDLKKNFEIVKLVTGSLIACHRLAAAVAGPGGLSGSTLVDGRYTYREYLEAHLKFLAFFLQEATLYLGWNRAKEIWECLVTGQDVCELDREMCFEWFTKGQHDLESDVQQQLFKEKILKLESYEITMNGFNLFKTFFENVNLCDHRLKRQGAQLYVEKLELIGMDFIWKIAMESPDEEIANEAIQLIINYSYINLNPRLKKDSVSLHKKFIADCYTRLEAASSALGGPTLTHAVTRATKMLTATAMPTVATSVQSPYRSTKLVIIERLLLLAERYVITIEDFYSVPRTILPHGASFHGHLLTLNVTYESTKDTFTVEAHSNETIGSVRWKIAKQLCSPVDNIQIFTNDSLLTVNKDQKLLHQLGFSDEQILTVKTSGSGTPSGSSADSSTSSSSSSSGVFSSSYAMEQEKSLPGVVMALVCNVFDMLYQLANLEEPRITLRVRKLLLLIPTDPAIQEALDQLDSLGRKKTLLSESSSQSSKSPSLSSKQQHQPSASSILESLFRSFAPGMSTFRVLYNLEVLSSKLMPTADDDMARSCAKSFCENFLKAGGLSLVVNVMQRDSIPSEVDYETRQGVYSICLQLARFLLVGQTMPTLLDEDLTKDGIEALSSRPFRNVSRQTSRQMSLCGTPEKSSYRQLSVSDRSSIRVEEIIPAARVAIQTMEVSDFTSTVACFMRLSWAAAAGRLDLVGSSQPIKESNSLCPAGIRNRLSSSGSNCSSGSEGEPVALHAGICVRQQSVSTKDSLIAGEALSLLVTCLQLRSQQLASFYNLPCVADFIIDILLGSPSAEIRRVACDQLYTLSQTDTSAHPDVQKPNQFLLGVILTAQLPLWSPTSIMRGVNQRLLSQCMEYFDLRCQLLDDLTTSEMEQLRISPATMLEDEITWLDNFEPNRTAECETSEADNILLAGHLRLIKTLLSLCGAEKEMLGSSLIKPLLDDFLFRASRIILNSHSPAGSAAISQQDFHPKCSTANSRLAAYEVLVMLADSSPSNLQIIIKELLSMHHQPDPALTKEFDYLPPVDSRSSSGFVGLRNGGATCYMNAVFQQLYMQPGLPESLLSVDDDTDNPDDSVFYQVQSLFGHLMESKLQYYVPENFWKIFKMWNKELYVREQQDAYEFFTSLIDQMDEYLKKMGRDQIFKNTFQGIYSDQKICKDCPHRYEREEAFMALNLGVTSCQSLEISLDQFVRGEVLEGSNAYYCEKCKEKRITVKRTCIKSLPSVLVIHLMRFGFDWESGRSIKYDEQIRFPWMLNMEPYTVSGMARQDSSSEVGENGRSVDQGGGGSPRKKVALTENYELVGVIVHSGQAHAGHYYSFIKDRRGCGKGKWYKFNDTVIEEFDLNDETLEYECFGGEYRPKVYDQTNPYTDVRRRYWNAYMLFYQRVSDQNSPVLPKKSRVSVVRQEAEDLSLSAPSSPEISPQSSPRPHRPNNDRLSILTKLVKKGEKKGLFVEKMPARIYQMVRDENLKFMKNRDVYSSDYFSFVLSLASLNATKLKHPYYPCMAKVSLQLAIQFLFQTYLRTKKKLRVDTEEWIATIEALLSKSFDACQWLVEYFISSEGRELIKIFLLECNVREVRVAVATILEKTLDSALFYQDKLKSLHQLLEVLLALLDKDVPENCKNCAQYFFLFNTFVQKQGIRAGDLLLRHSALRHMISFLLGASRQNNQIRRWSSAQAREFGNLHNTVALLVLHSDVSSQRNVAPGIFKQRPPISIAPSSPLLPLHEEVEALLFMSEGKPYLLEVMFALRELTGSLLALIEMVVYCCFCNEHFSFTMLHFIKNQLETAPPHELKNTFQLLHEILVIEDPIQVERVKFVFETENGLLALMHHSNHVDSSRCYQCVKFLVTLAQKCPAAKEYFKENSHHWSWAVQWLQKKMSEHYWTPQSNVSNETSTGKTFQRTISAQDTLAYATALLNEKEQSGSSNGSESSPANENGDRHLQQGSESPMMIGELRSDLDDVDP
Chain of USP16 (Q9Y5T5 whole entry, looked up, the tested form may be a part): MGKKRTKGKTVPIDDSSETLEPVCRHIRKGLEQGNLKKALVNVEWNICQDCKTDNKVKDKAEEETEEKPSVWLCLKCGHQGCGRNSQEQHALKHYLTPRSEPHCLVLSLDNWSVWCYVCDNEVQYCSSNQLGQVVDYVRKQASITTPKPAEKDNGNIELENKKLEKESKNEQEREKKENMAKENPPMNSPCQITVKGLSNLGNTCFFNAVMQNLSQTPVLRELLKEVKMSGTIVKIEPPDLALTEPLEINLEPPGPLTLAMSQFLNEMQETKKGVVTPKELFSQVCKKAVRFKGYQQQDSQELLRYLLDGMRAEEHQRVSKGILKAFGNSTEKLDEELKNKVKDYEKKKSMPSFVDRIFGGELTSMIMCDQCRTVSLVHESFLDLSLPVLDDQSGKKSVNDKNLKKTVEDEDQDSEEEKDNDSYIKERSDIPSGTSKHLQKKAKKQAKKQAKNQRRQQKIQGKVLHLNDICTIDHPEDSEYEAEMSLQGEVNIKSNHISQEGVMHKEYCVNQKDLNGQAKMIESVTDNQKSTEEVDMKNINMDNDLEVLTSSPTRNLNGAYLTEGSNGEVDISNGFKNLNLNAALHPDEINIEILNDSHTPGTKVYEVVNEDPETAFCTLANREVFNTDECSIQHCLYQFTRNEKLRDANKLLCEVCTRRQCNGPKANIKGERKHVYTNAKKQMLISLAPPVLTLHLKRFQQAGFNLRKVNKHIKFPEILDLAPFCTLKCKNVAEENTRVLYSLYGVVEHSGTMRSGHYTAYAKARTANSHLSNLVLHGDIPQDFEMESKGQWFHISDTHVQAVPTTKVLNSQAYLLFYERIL

Regarding `Cc1ccc(N(CCC#N)C(=O)CCl)cc1C`, the “log2 ratio of Biotin-Ahx-Ub-VS probe labelling” value in the assay with USP16 was -0.0509; with USP19 it was -0.203; with USP24, -1.05 (active); with USP25, -0.271; with USP28 it was -0.679.

The values are drawn from the supplement of paper PMC11732987, “Enantioselective OTUD7B fragment discovery through chemoproteomics screening and high-throughput optimisation” (Communications Chemistry, 2025).
